Compound activity as filed in PubChem BioAssay.
Shiga inhibitor: blocks Shiga toxin action in Vero cells; Vero cells, Shiga toxin protein synthesis inhibition reporter; inhibition, % at 38.7 µM; 290,000 compounds, 9.2% hits; AID 2315; in the data active = inhibition mostly above about 28%, no sharp cut-off; inactive = mostly below about 43%; also: 0% is about no effect
NS1 inh: blocks influenza NS1 protein function; Potency, µM (top dose mostly 46.1 µM), inactives show top-dose activity, positive = more growth; 270,000 compounds, 0.4% hits; AID 2326; calls by dose curve; also: potency is read from the fitted curve at half-maximal effect; actives are rising curves; nearly all actives have a fitted effect of over 50% in size
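In this qHTS, NS1 from influenza A is expressed in budding yeast, where it slows growth. Cells are switched from glucose to 2% galactose medium (pH 6.0, -URA), treated with compound, and growth recovery is read at OD600.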
Cycloheximide cs: counter-screen hit for Shiga toxin inhibitors, cycloheximide | max response, % | AID 2314 | 300,000 compounds, 12% hits | cell reporter, cycloheximide protein synthesis inhibition counterscreen; in the data active = max response mostly above about 13%, no sharp cut-off; inactive = mostly below about 14%; also: read at 38.3 µM for the half of the compounds with a filed dose; 0% is about no effect
AmpC inh no detg: inhibitors of E. coli AmpC beta-lactamase without detergent | 330,000 compounds, 0.52% hits | Potency, µM (titrated, usually from 57.1 µM), for inactives: top-dose activity change, negative = inhibition, actives largely listed as inhibitors | AID 485341 | P00811 | AmpC nitrocefin hydrolysis, absorbance 480 nm, 0.0001% Triton;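 also: potency is read from the fitted curve at half-maximal effect; plate controls were no compound for no effect and no enzyme for full effect; nearly all actives have a fitted effect of over 20% in size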
Target sequence (P00811 whole entry, looked up): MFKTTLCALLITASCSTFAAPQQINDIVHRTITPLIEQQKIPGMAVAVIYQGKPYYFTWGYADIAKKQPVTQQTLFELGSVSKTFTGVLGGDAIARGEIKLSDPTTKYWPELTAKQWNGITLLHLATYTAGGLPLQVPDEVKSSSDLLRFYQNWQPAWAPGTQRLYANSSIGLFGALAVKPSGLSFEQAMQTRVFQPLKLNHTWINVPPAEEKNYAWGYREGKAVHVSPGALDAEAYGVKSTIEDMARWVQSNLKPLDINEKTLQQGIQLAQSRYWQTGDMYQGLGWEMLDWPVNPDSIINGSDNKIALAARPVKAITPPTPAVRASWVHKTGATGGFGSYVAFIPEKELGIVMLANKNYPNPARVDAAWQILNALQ
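AmpC (5.3 nM in the dispensed reagent) in 20 mM phosphate pH 7.0 with 0.01% (detergent screen) or 0.0001% Triton X-100 was preincubated with compounds for 15 min at room temperature. Nitrocefin was then added from an 800 uM solution, and hydrolysis was followed at 480 nm.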
AmpC inh detg: blocks E. coli AmpC beta-lactamase in detergent assay | AmpC hydrolysis of nitrocefin, absorbance 480 nm, 0.01% Triton | 370,000 compounds, 0.041% hits | P00811 | Potency, µM (titrated, usually from 114 µM), without a hit: at the highest dose activity change, negative = inhibition, usual class: inhibitors | AID 485294;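 also: potency is read from the fitted curve at half-maximal effect; 0% = no-compound wells and -100% = no-enzyme wells; nearly all actives have a fitted effect of over 25% in size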
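AmpC (5.3 nM in the dispensed reagent) in 20 mM phosphate pH 7.0 with 0.01% (detergent screen) or 0.0001% Triton X-100 was preincubated with compounds for 15 min at room temperature. Nitrocefin was then added from an 800 uM solution, and hydrolysis was followed at 480 nm.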
* hit, by the source's call; ? = inconclusive; / = no result shown; [ ] = remark or other dose. The sample as a whole holds a higher share of hits than the screen did. Unless noted, calls follow the shape of the dose curve; as a rule, active = well fitted curve in the direction sought with a large enough effect; inconclusive = small, poorly fitted or top-dose-only effect, or another doubt; inactive = no such curve, though single readings can be large; an effect the other way counts as inactive or inconclusive.

SMILES	Shiga inhibitor	NS1 inh	Cycloheximide cs	AmpC inh no detg	AmpC inh detg
Cc1cc2nc(SCCN3CCCC3)[nH]c2cc1C	14	5%	12*	-9%	-10%
CCOC(=O)c1c(C)oc2c1c(C=NCC1CCCO1)c(O)c1ccccc12 (stereo not given)	-11	-49%	-3	-14%	-8%
COCCC1CCCCN1C(=O)c1cccc(OC2CCN(S(C)(=O)=O)CC2)c1 (stereo not given)	-9	6%	-2	56%	-4%
O=C(NNC(=O)c1ccccc1O)c1cccc(Br)c1	51*	-32%	25*	-37%	?
C#CCNc1c2c(nc3ncnn13)CC(C)CC2 (stereo not given)	1	-2%	-3	-21%	1%
COc1ccccc1NC(=O)CSc1nnc(NC(=O)Nc2ccc(C)cc2)s1	/	/	/	/	1%
O=C(Nc1ccc2nc3n(c(=O)c2c1)CCCCC3)c1c(F)ccc([N+](=O)[O-])c1F	89*	-25%	92*	0%	-2%
COc1ccccc1CNC(=O)CSc1ccccc1	50*	-1%	19*	4%[2.29 µM]	?
O=C(Nc1ccc(N2CCOCC2)c(Cl)c1)c1ccc(F)cc1	18*	4%	31*	-41%	-6%
O=C(/C=C\c1ccccc1OC(=O)c1ccccc1F)c1cc2ccccc2o1	63	-35%	44*	-17%	-2%
O=C(c1ccccc1)c1c[nH]c2cc3c(cc2c1=O)OCCO3	45*	-3%	17*	-18%	-4%
O=C(Nc1nccs1)NC(C(F)(F)F)C(F)(F)F	-11	-5%	-6	-4%	-4%
Cc1ccc(CSc2nnc(-c3ccc4c(c3)OCO4)o2)cc1	8	-7%	12	-25%	3%
Cc1cc(C)cc(Nc2cc(C)nc3nc(-c4ccco4)nn23)c1	/	/	/	/	5%
O=C(/C=C/c1cccc(F)c1)OCC(=O)N1CCCc2ccccc21	/	/	/	12%	0%
CCCc1nc2c(sc3nc4c(cc32)COC(C)(C)C4)c(=O)n1Cc1ccco1	-4	-40%	1	-21%	4%
COc1ccc(N(C(=O)COc2ccc(C)cc2)S(=O)(=O)c2ccc(C)cc2)cc1	-14	15%	-1	-25%	-5%
COc1ccc(S(=O)(=O)N[C@@H](C)C(=O)OCC(=O)Nc2cc3oc4ccccc4c3cc2OC)cc1	103*	-2%	15*	-4%	-8%
NC(=O)c1c(NC(=O)c2cc3ccccc3o2)sc2c1CCC2	72*	-50%	36*	-41%	?
NC(=O)c1nn(-c2ccccc2)nc1N	16	0%	18*	-5%	-2%
Cc1ccc(C(=O)CCNc2cccc(Br)c2)o1	32	-30%	16	-18%	?
COc1ccc2nc(NC(=O)CS(=O)(=O)c3ccc(C)cc3)sc2c1	6	18%	4	-22%	3%
O=c1c2cnn(-c3ccc(Cl)cc3)c2ncn1Cc1ccc(Cl)cc1Cl	/	/	/	/	-8%
O=C(Nc1ccc(CN2CCOCC2)cc1)c1ccc(Br)o1	69*	-2%	43*	-2%	2%
O=C(Nc1ccc2c(c1)OCO2)C1CCN(C(=O)c2ccc(Br)cc2)CC1	66	/	13	16%	-9%
SMILES	Shiga inhibitor	NS1 inh	Cycloheximide cs	AmpC inh no detg	AmpC inh detg
C=Cc1cc(F)c(S(=O)(=O)N2CCN(S(=O)(=O)c3ccc4c(c3)OCCO4)CC2)cc1F	-13	/	-10	/	/
O=C(/C=C/c1cccs1)Nc1nccs1	111*	8%	41*	-14%	4%
Cc1cc(C)n(-c2nncc(-c3ccccc3)n2)n1	71	-11%	26*	4%	8%
Cc1ccc(OCCNC(=O)c2ccccc2F)cc1	40*	-5%	21*	-4%	-3%
Cc1c2cnn(CC(=O)N3CCC4(CC3)OCCO4)c(=O)c2c(C)n1Cc1ccccc1	-14	0%	-2	51%	-1%
COc1cccc(-c2ccc(SCC(=O)N3CCc4ccccc43)nn2)c1	-6	0%	-2	-15%	?
CCCCN(C(=O)Cc1cccs1)c1nnc(-c2cccnc2)s1	44*	-4%	20*	-12%	-16%
CCCCN(C(=O)NC(=O)C1=C(N2CCOCC2)/C(=C/c2ccccc2)CC1)S(C)(=O)=O	20	-36%	16	-19%	-12%
CC(NC(=O)c1ccc2c(c1)CCN2S(=O)(=O)c1ccccc1)c1ccccc1 (stereo not given)	/	/	/	/	22%
COc1cc2c(cc1NC(=O)COC(=O)[C@@H](NS(=O)(=O)c1cccc(Cl)c1)C(C)C)oc1ccccc12	23	?	13*	-23%	0%
COc1ccc(-n2nc(C(=O)NCC(=O)N3CCN(c4ccc(F)cc4)CC3)c3ccccc3c2=O)c(OC)c1	29	-5%	16*	141%	-7%
CC(=O)N1CCC(C(=O)Nc2ccc(S(=O)(=O)NCCc3ccccc3)cc2)CC1	-11	-6%	-2	0%	-14%
Cn1cccc1/C=C(\C#N)c1ccccc1	23	/	9	-21%	6%
CCC(C)NC(=O)CSc1nnc(-c2cc(-c3cccs3)nc3ccccc23)o1 (stereo not given)	-3	4%	-2	38%	-3%
COc1cccc(Oc2cc(Cl)nc(N)n2)c1	21*	-2%	16*	-8%	3%
C/C(=N\NC(=O)c1ccncc1)c1cc2ccccc2o1	14	2%	-1	-4%	-5%
Cc1ccc(COC(=O)c2nn(-c3ccccc3)nc2N)cc1	21	/	18*	-14%	8%
Cc1occc1C(=O)N/N=C/c1ccccn1	75*	2%	38*	-7%	-4%
O=C(N/N=C/c1sc(N2CCOCC2)nc1-c1ccccc1)c1ccccc1Cl	11	-1%	2	7%	3%
O=C(N/N=C/c1ccccn1)c1c[nH]c2ccccc12	65*	2%	49*	-42%	-1%
O=C(Nc1cc(Br)ccc1O)c1cc(-c2cccs2)on1	78*	-11%	22*	-32%	2%
O=C(COc1ccccc1)Nc1ccc2c(c1)nc1n2CCSC1	146	6%	24*	-51%	?
CCCNC(=O)Cn1cnc([N+](=O)[O-])n1	-15	11%	-4	-13%	?
O=C(Oc1ccccc1)c1ccc(COC(=O)c2cnccn2)cc1	30	-34%	22*	14%	-6%
O=C(Nc1ccc2oc(=O)ccc2c1)c1cccnc1Cl	1	-20%	1	-28%	-1%
N/C(=N\OC(=O)c1ccc(Cl)cc1Cl)c1ccccc1	127*	-106%	56*	-12%	1%
COCCN1CCN(C(=O)c2ccc3oc(CCc4ccccc4)nc3c2)CC1	35	-4%	23*	105%	-6%
Cc1ccc(Nc2ccc(C(=O)O)cc2N)cc1	52	5%	22*	-21%	?
COc1ccccc1NC(=O)Cn1c(=O)n(Cc2ccco2)c(=O)c2oc3ccccc3c21	/	/	/	/	2%
Cc1ccc(/C(N)=N/OC(=O)c2ccc(C)cc2Cl)cc1	26*	-70%	80*	-25%	-14%
